# Test results from PubChem BioAssay (NCATS).
# Results filed as inconclusive are left out. Calls of active or inactive are those of the source. Calls follow the shape of the dose curve; as a rule, active = well fitted curve in the direction sought with a large enough effect; inconclusive = small, poorly fitted or top-dose-only effect, or another doubt; inactive = no such curve, though single readings can be large; an effect the other way counts as inactive or inconclusive.
# System: not listed separately
# Assay: Primary fluorescence-based thiol-reactive (MSTI) qHTS assay for identification of artifact compounds. (AID 1845221); also: nearly all actives have a fitted effect of over 65% in size; also: potency is read from the fitted curve at half-maximal effect;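 as to activity change, negative = thiol reactive: thiol-reactive compounds lower the probe fluorescence signal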
# Conditions: MSTI thiol-reactivity probe, 1 h; series mostly up to 53.8 µM; activity change, negative = thiol reactive: at the top concentration
# Outline: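 A multi-concentration qHTS design tested compounds against 4 uM MSTI, pH 7.4 phosphate-buffered saline. Plates were protected from light for 1 h at room temperature before imaging fluorescence.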
SMILES,"activity change, negative = thiol reactive",Potency
C=C1C(=O)O[C@@H]2C/C(C)=C\C(=O)/C=C(\C)[C@@H](OC(=O)/C(C)=C\C)[C@H](O)[C@@H]12,-16.1% (inactive),
CC(=O)O[C@H]1C(=O)[C@@]2(C)[C@H]([C@H](OC(=O)c3ccccc3)[C@]3(O)C[C@H](OC(=O)[C@H](O)[C@@H](NC(=O)c4ccccc4)c4ccccc4)C(C)=C1C3(C)C)[C@]1(OC(C)=O)CO[C@@H]1C[C@@H]2O,52.3% [at 11.5 µM] (inactive),
COc1ccc(CC2NCCc3c2[nH]c2ccc(C)cc32)cc1OC (stereo unspecified),-5.15% (inactive),
Cc1ccc(F)cc1C(=O)Nc1ccc(C(=O)N2Cc3cccn3Cc3ccccc32)c(Cl)c1,332% (inactive),
OCC1OC(Oc2cc(O)cc(/C=C/c3ccc(O)cc3)c2)C(O)C(O)C1O (stereo unspecified),,2.93 µM (active)
CCC(C)/C=C(C)/C=C/c1cc2c(cn1)C(=O)C(C)(OC(C)=O)C(O)=C2Cl (stereo unspecified),,0.736 µM (active)
Cc1cn(C2C=CC(CO)O2)c(=O)[nH]c1=O (stereo unspecified),-8.42% (inactive),
COc1ccc(C2COc3cc(O)ccc3C2)c(O)c1 (stereo unspecified),5.52% (inactive),
C[C@@H]1C(=O)O[C@H]2[C@@H](O)C34[C@H]5C[C@@H](C(C)(C)C)C36[C@@H](OC(=O)[C@@H]6O)O[C@@]4(C(=O)O5)[C@@]12O (stereo partly specified),-19.6% (inactive),
O=C(Nc1ccc(Cl)cc1F)c1ccccc1O,-18.9% (inactive),
CCOC(=O)Nc1cc(-c2ccc(C)c(NS(C)(=O)=O)c2)nn2c(C)nnc12,65.5% (inactive),
Cn1nnc(-c2ccc(-c3ccc(N4C[C@H](COP(=O)(O)O)OC4=O)cc3F)cn2)n1,41.9% (inactive),

# System: Nanoluciferase (engineered Oplophorus gracilirostris luciferase)
# Assay: Primary Nanoluciferase (NLuc) qHTS assay for identification of artifact compounds. (AID 1845222);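 also: NLuc secreted into diluted conditioned medium of S16 cells; 0% = DMSO and -100% = no enzyme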
# Conditions: NLuc-conditioned medium, Nano-Glo luminescence, 5 min; series mostly up to 54.1 µM; activity, negative = inhibition: at the top concentration
# Outline: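 S16 cell supernatant NLuc, 1:55; cpds qHTS; 15 min RT dark; Nano-Glo substrate 1:100, 5 min; luminescence; Hill fit of % inhibition.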
row,SMILES,"activity, negative = inhibition"
1,CC(c1ncncc1F)C(O)(Cn1cncn1)c1ccc(F)cc1F (stereo unspecified),-4.27% (inactive)
2,CNC(C)C(=O)NC(C(=O)N1CCCC1c1nc(C(=O)c2ccc(F)cc2)cs1)C1CCCCC1 (stereo unspecified),2.19% (inactive)
3,C/C=C1\[C@H](O[C@@H]2O[C@H](CO)[C@@H](O)[C@H](O)[C@H]2O)OC=C(C(=O)OC)[C@H]1CC(=O)OC[C@H]1O[C@@H](OCCc2ccc(O)cc2)[C@H](O)[C@@H](O)[C@@H]1O,0.648% [at 25.7 µM] (inactive)
4,OC/C=C/c1ccc(O[C@@H]2O[C@H](CO)[C@@H](O)[C@H](O)[C@H]2O)cc1,-11.3% (inactive)
5,Cn1nc(C(C)(C)C)cc1C(=O)NC(Cc1cccc(Cl)c1)C(=O)NCC#N (stereo unspecified),-3.06% (inactive)
6,CS(=O)(=O)NCC1CCC(Nc2nc3c(s2)CCSc2ccccc2-3)CC1 (stereo unspecified),3.34% (inactive)
7,CC(=O)OC[C@@]12C(=O)C[C@@H](C)[C@]3(C[C@@H](c4ccoc4)O[C@H]3OC(C)=O)[C@H]1CCC[C@]21CO1,-4% [at 25.7 µM] (inactive)
8,COC(=O)C1=CO[C@@H](O[C@@H]2O[C@H](CO)[C@@H](O)[C@H](O)[C@H]2O)[C@@H]2C(COC(C)=O)=C[C@H](O)[C@H]12,3.37% [at 25.7 µM] (inactive)
9,C=CC(C)(O)CC/C=C(\C)C(=O)OC1C(O)C(CO)OC(OC(=O)C23CCC(C)(C)CC2C2=CCC4C5(C)CCC(OC6OC(COC7OCC(OC(C)=O)C(O)C7OC7OC(COC(C)=O)C(O)C(O)C7O)C(O)C(O)C6O)C(C)(C)C5CCC4(C)C2(C)C(O)C3O)C1OC1OCC(OC2OCC(O)C(OC3OCC(O)C(O)C3O)C2O)C(O)C1O (stereo unspecified),2.81% [at 6.45 µM] (inactive)
10,NC(=O)C(CCC(F)(F)F)N(Cc1ccc(-c2ncon2)cc1F)S(=O)(=O)c1ccc(Cl)cc1 (stereo unspecified),-7.93% (inactive)
11,COc1cc2c3c(cc4ccccc4c3c1O)NC2=O,-4.9% (inactive)
12,CC[C@H]1OC(=O)[C@](C)(F)C(=O)[C@H](C)[C@@H](O[C@@H]2O[C@H](C)C[C@H](N(C)C)[C@H]2O)[C@](C)(OC)C[C@@H](C)C(=O)[C@@H](C)[C@H]2N(CCCCn3cc(-c4cccc(N)c4)nn3)C(=O)O[C@]12C,3.61% (inactive)
13,COC(=O)CC1CC(c2ccc(O)cc2)=NO1 (stereo unspecified),-13.3% (inactive)
14,COc1nc2sc(C(=O)NC3CC3)c(N)c2c(C)c1Cl,-0.315% (inactive)
15,CC1(c2nc3c(C(N)=O)cccc3[nH]2)CCCN1 (stereo unspecified),2.64% (inactive)
16,COC(=O)N[C@H](C(=O)N1[C@@H]2CC[C@@H](C2)[C@H]1c1nc2ccc(-c3ccc4c(c3)C(F)(F)c3cc(-c5cnc([C@@H]6CCC7(CC7)N6C(=O)[C@@H](NC(=O)OC)C(C)C)[nH]5)ccc3-4)cc2[nH]1)C(C)C,1.08% [at 25.7 µM] (inactive)
17,CC1(C)CC[C@]2(C(=O)O)CC[C@]3(C)C(=CCC4[C@@]5(C)C[C@@H](O)[C@H](O)C(C)(C)C5CC[C@]43C)C2C1 (stereo partly specified),3.47% [at 25.7 µM] (inactive)
18,CC1=C(/C=C/C(C)=C\C=C\C(C)=C/C(=O)O)C(C)(C)CCC1,-3.33% (inactive)
19,CC(=O)N1CCN(Cc2ccc([C@H](C)Nc3nccc(N4C(=O)OC[C@@H]4C(C)C)n3)cc2)CC1,0% (inactive)
